Experimental findings from ChEMBL document CHEMBL4296182, “CO-ADD screening of NIH NCI Diversity Set V” are described below.

As a reminder, the Inhibition is the drop in the measured response relative to a control, in per cent.

For the first test, the system named is Acinetobacter baumannii. The experiment in a line: Antibacterial activity against Acinetobacter baumannii ATCC 19606 (CO-ADD:GN_034); MIC in CAMBH media using NBS plates, by Resazurin F(560/590). The test is classed as functional. The note with it: Concentration 20 uM, ASSAY_TEST Inhibition of Bacterial Growth, detection method Resazurin, Fluorescence (ex560/em590), MEDIA CAMHB, plate type 384well, CORNING #3640, time 18 hr.
For `COc1ccc(NC2=CC(=S)NC(C)(C)C2)cc1`, the Inhibition is -15.84%.

With `CC1(c2ccc3ccccc3c2)CCC(=O)O1` (stereo not drawn), the Inhibition is listed as -6.13%.

For the compound `O=C(O)c1nc2nc(Cl)c(Cl)nc2[nH]1`, the Inhibition is reported as 8.37%.

For `C1=CC2(C=C1)OC21CCC2(C=CC3(C2)OC3C2CCCCC2)CC1` (stereo not drawn), the Inhibition is 2.41%.

Regarding `O=P(O)(O)c1cc(-c2ccccc2)oc1-c1ccccc1`, the Inhibition is recorded as 9.92%.

Turning to `O=C(O)c1ccccc1C(=O)Nc1ccccc1[N+](=O)[O-]`, the Inhibition turned out to be 5.2%.

As to `NC(=O)c1nc2c([nH]c1=O)CCCC2`, the Inhibition is on record as -15.59%.

For `Cc1n[nH]c2c([N+](=O)[O-])c(=O)[nH]c(=O)n12`, the Inhibition is on record as -12.95%.

With `Cc1ccncc1C(N)=O`, the Inhibition was -6.4%.

As for `N=C(N)Nc1nc2cc([N+](=O)[O-])ccc2[nH]1`, the Inhibition is reported as -6.93%.

`CSC1=NC=C(C#N)C2=NC(c3ccc(Cl)cc3)NN12` (stereo not drawn): the Inhibition was found to be 5.14%.

As for `O=C(Nc1cccc(-c2ccccc2)c1)N1CCN(C(=O)Nc2cccc(-c3ccccc3)c2)CC1`, the Inhibition is -7.47%.

Turning to `CCCNC(=O)c1ccccc1C(=O)NC1(C(=O)NCCC)CCCC1`, the Inhibition worked out at 6.45%.

Take `CC1=NN(c2ccccc2)C(=O)C1C(=S)SC1CC(=O)NC1=O` (stereo not drawn): the Inhibition came to 14.97%.

Regarding `CSc1nc(O)c(Nc2cccc(Cl)c2)c(O)n1`, the Inhibition was determined as 14.23%.

On to `CSc1nc2nc(C(O)c3ccccc3)nc-2c[nH]1` (stereo not drawn), for which the Inhibition was 6.4%.

For the compound `S=C(SCc1cc(Cl)cc2c1OCOC2)N1CCSCC1`, the Inhibition is given as -7.54%.

Regarding `CC(=O)O.COc1ccc2nccc(/C=C/c3ccnc4ccc(OC)cc34)c2c1`, the Inhibition is -11.4%.

Take `O=C(NC1(N2CCOCC2)CC1)c1ccc(Cl)cc1`: the Inhibition was -6.57%.

On to `O=C(Nc1cccc2c1N(C(=O)c1ccco1)CCC2)c1ccco1`, for which the Inhibition was determined as 8.42%.

Turning to `CCOC(=O)C1(C#N)C(=O)CS/C1=N/c1ccccc1Cl` (stereo not drawn), the Inhibition came to 6.45%.

For `NC(CSC1(c2cccc3ccccc23)c2ccccc2-c2ccccc21)C(=O)O` (stereo not drawn), the Inhibition was -6.6%.

In the case of `CCN(CC)CCNC(=O)C(Cl)=C1C(Cl)=C(Cl)C(Cl)=C1Cl`, the Inhibition worked out at 6.92%.

`CCC1=C(c2ccc(OC)cc2)CCC(C(=O)O)C1C` (stereo not drawn): the Inhibition was determined as 6.76%.

On to `Cc1ccc(CC#N)c(-c2c(CC#N)ccc(C)c2C)c1C`, for which the Inhibition was -9.1%.

`CCOC(=O)c1c(C)nc(C)c(C(=O)OCC)c1-c1cccnc1`: the Inhibition is 13%.

As to `N=C(N)NC(=N)Nc1ccc(O)cc1`, the Inhibition is -14.34%.

On to `CC1(C)N=C(N)N=C(NCCCOc2ccc([N+](=O)[O-])cc2)N1.CCS(=O)(=O)O`, for which the Inhibition is -9.38%.

As for `COc1cccc(OCC(O)CN2CCN(c3ccc(Cl)cc3)CC2)c1` (stereo not drawn), the Inhibition is listed as 4.14%.

`O=CN/C=C\c1cc(O)ccc1O`: the Inhibition is -7.5%.

On to `CN1CCC(=C2c3ccccc3C(O)c3ccccc32)CC1` (stereo not drawn), for which the Inhibition is on record as -19.91%.

In the case of `Cc1cc(=O)[nH]/c(=N/N=C2/CCCCC2C)[nH]1` (stereo not drawn), the Inhibition is -10.76%.

As for `COc1cc(C(=O)OC(C)CN2CCOCC2)cc(OC)c1OC` (stereo not drawn), the Inhibition is recorded as 10.27%.

Turning to `Nc1nc2cc([N+](=O)[O-])ccc2[nH]1`, the Inhibition was -11.46%.

Consider `COc1cc2c(=O)n3c4c(cccc4c2cc1OC)CC3`, for which the Inhibition is -8.34%.

Turning to `Nc1nc(N)nc(-c2ccccc2-c2nc(N)nc(N)n2)n1`, the Inhibition is given as 8.5%.

For `O=C1c2cccc(Sc3ccccc3)c2C(=O)c2c(Sc3ccccc3)cccc21`, the Inhibition is given as -8.62%.

Turning to `O=S(=O)(O)c1ccc2c(c1)C(C(Cl)(Cl)Cl)OC(C(Cl)(Cl)Cl)O2` (stereo not drawn), the Inhibition is -8.34%.

Turning to `CC1=C(C(N)=O)S(=O)(=O)c2ccccc21`, the Inhibition is listed as -12.26%.

A further test has as its system Escherichia coli. In words: Antibacterial activity against Escherichia coli ATCC 25922 (CO-ADD:GN_001); MIC in CAMBH media using NBS plates, by Resazurin F(560/590). It counts as functional. As to conditions: Concentration 20 uM, ASSAY_TEST Inhibition of Bacterial Growth, detection method Resazurin, Fluorescence (ex560/em590), MEDIA CAMHB, plate type 384well, CORNING #3640, time 18 hr.
Regarding `COc1ccc(NC2=CC(=S)NC(C)(C)C2)cc1`, the Inhibition is 12.98%.

For the compound `CC1(c2ccc3ccccc3c2)CCC(=O)O1` (stereo not drawn), the Inhibition is given as 7.71%.

`O=C(O)c1nc2nc(Cl)c(Cl)nc2[nH]1`: the Inhibition amounted to 0.88%.

For `C1=CC2(C=C1)OC21CCC2(C=CC3(C2)OC3C2CCCCC2)CC1` (stereo not drawn), the Inhibition is reported as 4.97%.

As for `O=P(O)(O)c1cc(-c2ccccc2)oc1-c1ccccc1`, the Inhibition was found to be 13.72%.

On to `O=C(O)c1ccccc1C(=O)Nc1ccccc1[N+](=O)[O-]`, for which the Inhibition was 12.47%.

Regarding `NC(=O)c1nc2c([nH]c1=O)CCCC2`, the Inhibition was 13.49%.

For `Cc1n[nH]c2c([N+](=O)[O-])c(=O)[nH]c(=O)n12`, the Inhibition was 12.3%.

For the compound `Cc1ccncc1C(N)=O`, the Inhibition is 17.18%.

For the compound `N=C(N)Nc1nc2cc([N+](=O)[O-])ccc2[nH]1`, the Inhibition stood at 5.92%.

As to `CSC1=NC=C(C#N)C2=NC(c3ccc(Cl)cc3)NN12` (stereo not drawn), the Inhibition was -2.57%.

`O=C(Nc1cccc(-c2ccccc2)c1)N1CCN(C(=O)Nc2cccc(-c3ccccc3)c2)CC1`: the Inhibition worked out at 7.55%.

Take `CCCNC(=O)c1ccccc1C(=O)NC1(C(=O)NCCC)CCCC1`: the Inhibition came to 3.42%.

Regarding `CC1=NN(c2ccccc2)C(=O)C1C(=S)SC1CC(=O)NC1=O` (stereo not drawn), the Inhibition is reported as -13.13%.

Consider `CSc1nc(O)c(Nc2cccc(Cl)c2)c(O)n1`, for which the Inhibition is -1.67%.

Consider `CSc1nc2nc(C(O)c3ccccc3)nc-2c[nH]1` (stereo not drawn), for which the Inhibition is -14.24%.

Consider `S=C(SCc1cc(Cl)cc2c1OCOC2)N1CCSCC1`, for which the Inhibition is recorded as 10.68%.

`CC(=O)O.COc1ccc2nccc(/C=C/c3ccnc4ccc(OC)cc34)c2c1`: the Inhibition is given as 10.64%.

On to `O=C(NC1(N2CCOCC2)CC1)c1ccc(Cl)cc1`, for which the Inhibition is on record as -5.43%.

For `O=C(Nc1cccc2c1N(C(=O)c1ccco1)CCC2)c1ccco1`, the Inhibition came out at 4.6%.

For the compound `CCOC(=O)C1(C#N)C(=O)CS/C1=N/c1ccccc1Cl` (stereo not drawn), the Inhibition is on record as 0.68%.

In the case of `NC(CSC1(c2cccc3ccccc23)c2ccccc2-c2ccccc21)C(=O)O` (stereo not drawn), the Inhibition is listed as 9.55%.

`CCN(CC)CCNC(=O)C(Cl)=C1C(Cl)=C(Cl)C(Cl)=C1Cl`: the Inhibition was -4.74%.

Take `CCC1=C(c2ccc(OC)cc2)CCC(C(=O)O)C1C` (stereo not drawn): the Inhibition is reported as -4.91%.

Turning to `Cc1ccc(CC#N)c(-c2c(CC#N)ccc(C)c2C)c1C`, the Inhibition is given as 13.28%.

For the compound `CCOC(=O)c1c(C)nc(C)c(C(=O)OCC)c1-c1cccnc1`, the Inhibition is reported as -4.27%.

With `N=C(N)NC(=N)Nc1ccc(O)cc1`, the Inhibition was 13.43%.

Take `CC1(C)N=C(N)N=C(NCCCOc2ccc([N+](=O)[O-])cc2)N1.CCS(=O)(=O)O`: the Inhibition turned out to be 11.82%.

Take `COc1cccc(OCC(O)CN2CCN(c3ccc(Cl)cc3)CC2)c1` (stereo not drawn): the Inhibition is 2.15%.

Consider `O=CN/C=C\c1cc(O)ccc1O`, for which the Inhibition is recorded as -8.61%.

As for `CN1CCC(=C2c3ccccc3C(O)c3ccccc32)CC1` (stereo not drawn), the Inhibition turned out to be 15.16%.

Turning to `Cc1cc(=O)[nH]/c(=N/N=C2/CCCCC2C)[nH]1` (stereo not drawn), the Inhibition is reported as 10%.

In the case of `COc1cc(C(=O)OC(C)CN2CCOCC2)cc(OC)c1OC` (stereo not drawn), the Inhibition was 6.24%.

`Nc1nc2cc([N+](=O)[O-])ccc2[nH]1`: the Inhibition amounted to 3.91%.

With `COc1cc2c(=O)n3c4c(cccc4c2cc1OC)CC3`, the Inhibition stood at 13.88%.

Regarding `Nc1nc(N)nc(-c2ccccc2-c2nc(N)nc(N)n2)n1`, the Inhibition was -2.58%.

Take `O=C1c2cccc(Sc3ccccc3)c2C(=O)c2c(Sc3ccccc3)cccc21`: the Inhibition amounted to 22.23%.

With `O=S(=O)(O)c1ccc2c(c1)C(C(Cl)(Cl)Cl)OC(C(Cl)(Cl)Cl)O2` (stereo not drawn), the Inhibition came out at 18.82%.

With `CC1=C(C(N)=O)S(=O)(=O)c2ccccc21`, the Inhibition was determined as 14.02%.
